Results reported in the supplement of paper PMC4466140.

Biological target: AgAbp1
Experiment: SPOT peptide array binding signal intensity (averaged, normalized) (arbitrary units (background-subtracted, floor 0; scale differs between SH3 domains)); higher = stronger binding of the SH3 domain to the peptide
Summary of the method: (§1)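 GST-SH3 fusions from four yeast species, purified on glutathione Sepharose, were incubated at 10 μg/ml overnight at 4°C on membranes of synthetic 15-mer peptides in which cysteines were replaced with serines. Binding signal is the normalized, background-subtracted spot intensity averaged over replicates, in domain-specific arbitrary units.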

Binder	SPOT peptide array binding signal intensity
FLIKFTPKFPQSIDH	11

Biological target: AgBbc1
Experiment: as above
Summary of the method: as §1

Binder	SPOT peptide array binding signal intensity
FLIKFTPKFPQSIDH	89.8

Biological target: AgBem1-D1
Experiment: as above
Summary of the method: as §1

Binder	SPOT peptide array binding signal intensity
FLIKFTPKFPQSIDH	681

Biological target: AgBzz1-D1
Experiment: as above
Summary of the method: as §1

Binder	SPOT peptide array binding signal intensity
FLIKFTPKFPQSIDH	120

Biological target: AgBzz1-D2
Experiment: as above
Summary of the method: as §1

Binder	SPOT peptide array binding signal intensity
FLIKFTPKFPQSIDH	229

Biological target: AgCyk3
Experiment: as above
Summary of the method: as §1

Binder	SPOT peptide array binding signal intensity
FLIKFTPKFPQSIDH	165

Biological target: AgFus1
Experiment: as above
Summary of the method: as §1

Binder	SPOT peptide array binding signal intensity
FLIKFTPKFPQSIDH	1690

Biological target: AgHof1
Experiment: as above
Summary of the method: as §1

Binder	SPOT peptide array binding signal intensity
FLIKFTPKFPQSIDH	45

Biological target: AgHse1
Experiment: as above
Summary of the method: as §1

Binder	SPOT peptide array binding signal intensity
FLIKFTPKFPQSIDH	1660

Biological target: AgLsb1
Experiment: as above
Summary of the method: as §1

Binder	SPOT peptide array binding signal intensity
FLIKFTPKFPQSIDH	2.5

Biological target: AgLsb4
Experiment: as above
Summary of the method: as §1

Binder	SPOT peptide array binding signal intensity
FLIKFTPKFPQSIDH	1180

Biological target: AgMyo5
Experiment: as above
Summary of the method: as §1

Binder	SPOT peptide array binding signal intensity
FLIKFTPKFPQSIDH	1.5

Biological target: AgNbp2
Experiment: as above
Summary of the method: as §1

Binder	SPOT peptide array binding signal intensity
FLIKFTPKFPQSIDH	669

Biological target: AgRvs167
Experiment: as above
Summary of the method: as §1

Binder	SPOT peptide array binding signal intensity
FLIKFTPKFPQSIDH	15

Biological target: AgSho1
Experiment: as above
Summary of the method: as §1

Binder	SPOT peptide array binding signal intensity
FLIKFTPKFPQSIDH	814

Biological target: AgSla1-D1-D2
Experiment: as above
Summary of the method: as §1

Binder	SPOT peptide array binding signal intensity
FLIKFTPKFPQSIDH	524

Biological target: AgSla1-D3
Experiment: as above
Summary of the method: as §1

Binder	SPOT peptide array binding signal intensity
FLIKFTPKFPQSIDH	33.8

Biological target: CaAbp1-D1
Experiment: as above
Summary of the method: as §1

Binder	SPOT peptide array binding signal intensity
FLIKFTPKFPQSIDH	172

Biological target: CaAbp1-D2
Experiment: as above
Summary of the method: as §1

Binder	SPOT peptide array binding signal intensity
FLIKFTPKFPQSIDH	120

Biological target: CaBbc1
Experiment: as above
Summary of the method: as §1

Binder	SPOT peptide array binding signal intensity
FLIKFTPKFPQSIDH	75

Biological target: CaBem1-D1
Experiment: as above
Summary of the method: as §1

Binder	SPOT peptide array binding signal intensity
FLIKFTPKFPQSIDH	103

Biological target: CaBzz1-D1
Experiment: as above
Summary of the method: as §1

Binder	SPOT peptide array binding signal intensity
FLIKFTPKFPQSIDH	819

Biological target: CaBzz1-D2
Experiment: as above
Summary of the method: as §1

Binder	SPOT peptide array binding signal intensity
FLIKFTPKFPQSIDH	281

Biological target: CaCyk3
Experiment: as above
Summary of the method: as §1

Binder	SPOT peptide array binding signal intensity
FLIKFTPKFPQSIDH	136

Biological target: CaFus1
Experiment: as above
Summary of the method: as §1

Binder	SPOT peptide array binding signal intensity
FLIKFTPKFPQSIDH	3550

Biological target: CaHof1
Experiment: as above
Summary of the method: as §1

Binder	SPOT peptide array binding signal intensity
FLIKFTPKFPQSIDH	6.5

Biological target: CaHse1
Experiment: as above
Summary of the method: as §1

Binder	SPOT peptide array binding signal intensity
FLIKFTPKFPQSIDH	588

Biological target: CaLsb1
Experiment: as above
Summary of the method: as §1

Binder	SPOT peptide array binding signal intensity
FLIKFTPKFPQSIDH	10

Biological target: CaLsb4
Experiment: as above
Summary of the method: as §1

Binder	SPOT peptide array binding signal intensity
FLIKFTPKFPQSIDH	299

Biological target: CaMyo5
Experiment: as above
Summary of the method: as §1

Binder	SPOT peptide array binding signal intensity
FLIKFTPKFPQSIDH	94

Biological target: CaNbp2
Experiment: as above
Summary of the method: as §1

Binder	SPOT peptide array binding signal intensity
FLIKFTPKFPQSIDH	1020

Biological target: CaRvs167
Experiment: as above
Summary of the method: as §1

Binder	SPOT peptide array binding signal intensity
FLIKFTPKFPQSIDH	651

Biological target: CaRvs167-3
Experiment: as above
Summary of the method: as §1

Binder	SPOT peptide array binding signal intensity
FLIKFTPKFPQSIDH	2160

Biological target: CaSho1
Experiment: as above
Summary of the method: as §1

Binder	SPOT peptide array binding signal intensity
FLIKFTPKFPQSIDH	2110

Biological target: CaSla1-D1-D2
Experiment: as above
Summary of the method: as §1

Binder	SPOT peptide array binding signal intensity
FLIKFTPKFPQSIDH	43

Biological target: CaSla1-D3
Experiment: as above
Summary of the method: as §1

Binder	SPOT peptide array binding signal intensity
FLIKFTPKFPQSIDH	585

Biological target: ScAbp1
Experiment: as above
Summary of the method: as §1

Binder	SPOT peptide array binding signal intensity
FLIKFTPKFPQSIDH	7
